Data from PubChem BioAssay AID1159580 (chemical genetic matrix, 2015).
Values joined by “and” are separate entries in the source; they are usually repeats but may differ in a detail not shown here. Equal entries are not always repeated. Screen size: about 5,500 compounds; about 2,000 (36%) were called active. Inconclusive results (about 18%) are left out. Cut-off read from the data, not from the text of the source: active = normalized growth mostly below about 0.91 (no sharp cut-off); inconclusive = no clear call, values can overlap the other calls; inactive = mostly above about 0.92. The list shows a part of the results.

Test: chemical genetic growth profiling, strain panel (AID 1159580);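 note: tested at 20 µM; growth read once vehicle control cultures reached saturation at 30 °C; 1 = growth at the plate median or of vehicle wells; lower values mean less growth of the strain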
Conditions: S. cerevisiae deletion strains, growth OD

Measured: normalized growth

CC(=O)N[C@@H](Cc1c[nH]c2ccccc12)C(N)=O
inactive: locus YAL013W, strain DEP1, active compounds read low 1.09 | locus YAL021C, strain ccr4, active compounds read low 1 | locus YAL026C, strain drs2, active compounds read low 1 | locus YAL030W, strain snc1, active compounds read low 1.02 | locus YBL061C, strain skt5, active compounds read low 1.02 | locus YBR009C, strain hhf1, active compounds read low 1.01 | locus YBR021W, strain FUR4, active compounds read low 1.02 | locus YBR023C, strain chs3, active compounds read low 1.02 | locus YBR171W, strain sec66, active compounds read low 1.01 | locus YBR229C, strain ROT2, active compounds read low 0.965 | locus YBR231C, strain swc5, active compounds read low 1.02 | locus YBR279W, strain paf1, active compounds read low 1.01 | locus YCL011C, strain gbp2, active compounds read low 1.02 | locus YCL016C, strain dcc1, active compounds read low 1.01 | locus YCL029C, strain bik1, active compounds read low 0.999 | locus YCL061C, strain MRC1, active compounds read low 1.02 | locus YCL069W, strain vba3, active compounds read low 1.02 | locus YCR088W, strain abp1, active compounds read low 1.03 | locus YDL005C, strain med2, active compounds read low 1.04 | locus YDL035C, strain GPR1, active compounds read low 0.985 | locus YDL040C, strain nat1, active compounds read low 1.02 | locus YDL074C, strain BRE1, active compounds read low 0.948 | locus YDL101C, strain DUN1, active compounds read low 0.977 | locus YDL134C, strain PPH21, active compounds read low 0.985 | locus YDL185W, strain tfp1, active compounds read low 0.972 | locus YDL192W, strain arf1, active compounds read low 0.99 | locus YDR001C, strain nth1, active compounds read low 1.01 | locus YDR069C, strain doa4, active compounds read low 1.03 | locus YDR101C, strain arx1, active compounds read low 0.997 | locus YDR137W, strain rgp1, active compounds read low 1.01 | locus YDR150W, strain NUM1, active compounds read low 0.972 | locus YDR159W, strain sac3, active compounds read low 1.03 | locus YDR162C, strain NBP2, active compounds read low 0.945 | locus YDR195W, strain ref2 1.05 | locus YDR297W, strain sur2, active compounds read low 1.03 | locus YDR318W, strain mcm21, active compounds read low 1 | locus YDR334W, strain swr1, active compounds read low 1.01 | locus YDR335W, strain msn5, active compounds read low 1 | locus YDR388W, active compounds read low 1 | locus YDR392W, strain spt3, active compounds read low 0.953 | locus YDR502C, strain sam2, active compounds read low 0.996 | locus YEL003W, strain gim4, active compounds read low 1.01 | locus YEL037C, strain rad23, active compounds read low 1.02 | locus YEL061C, strain CIN8 (second series), active compounds read low 1.02 | locus YEL061C, strain CIN8, active compounds read low 0.99 | locus YER015W, strain faa2, active compounds read low 1.02 | locus YER016W, strain bim1, active compounds read low 1.01 | locus YER110C, active compounds read low 1 | locus YER111C, strain swi4, active compounds read low 1.01 | locus YER155C, strain BEM2 (second series), active compounds read low 1.06 | locus YER155C, strain BEM2, active compounds read low 1.01 | locus YER167W, strain BCK2, active compounds read low 1.01 | locus YFR010W, strain ubp6, active compounds read low 1.02 | locus YGL078C, strain dbp3, active compounds read low 0.994 | locus YGL086W, strain mad1, active compounds read low 1 | locus YGL167C, strain pmr1, active compounds read low 1.01 | locus YGL173C, strain kem1, active compounds read low 1.02 | locus YGL227W, strain vid30, active compounds read low 1.03 | locus YGL240W, strain doc1, active compounds read low 1.05 | locus YGL248W, strain PDE1, active compounds read low 0.986 | locus YGL253W, strain hxk2, active compounds read low 1.01 | locus YGR078C, strain PAC10, active compounds read low 0.97 | locus YGR135W, strain pre9, active compounds read low 0.983 | locus YGR229C, strain SMI1, active compounds read low 0.973 | locus YGR252W, strain gcn5, active compounds read low 1.02 | locus YHR013C, strain ard1, active compounds read low 1.03 | locus YHR027C, strain rpn1, active compounds read low 1.01 | locus YHR030C, strain SLT2, active compounds read low 1 | locus YHR079C, strain IRE1 (second series), active compounds read low 1.01 | locus YHR079C, strain IRE1, active compounds read low 0.99 | locus YHR094C, strain hxt1, active compounds read low 0.995 | locus YHR129C, strain ARP1, active compounds read low 0.994 | locus YHR142W, strain chs7, active compounds read low 1 | locus YHR200W, strain rpn10, active compounds read low 1.01 | locus YIL066C, strain RNR3, active compounds read low 0.973 | locus YIL073C, strain SPO22, active compounds read low 1.06 | locus YIL125W, strain kgd1, active compounds read low 0.989 | locus YIR030C, strain dcg1, active compounds read low 1 | locus YJL092W, strain hpr5, active compounds read low 1.02 | locus YJL095W, strain BCK1 (second series), active compounds read low 1.02 | locus YJL095W, strain BCK1, active compounds read low 0.994 and 1.02 | locus YJL115W, strain asf1, active compounds read low 1.04 | locus YJL129C, strain trk1, active compounds read low 1.08 | locus YJL134W, strain LCB3, active compounds read low 0.997 | locus YJL154C, strain vps35, active compounds read low 1.02 | locus YJL164C, strain tpk1, active compounds read low 1.02 | locus YJL166W, strain qcr8, active compounds read low 1.04 | locus YJL168C, strain set2, active compounds read low 0.994 | locus YJL187C, strain SWE1 (second series), active compounds read low 0.972 | locus YJR043C, strain POL32, active compounds read low 1.05 | locus YJR066W, strain TOR1, active compounds read low 0.923
